# In the supplement of paper PMC10037445:
# Whole data set: some 2,900 compounds, median “NF-kB SEAP reporter activity, fold change vs agonist alone” near 0.99, cut for the highest 2% near 2.6. The full list was thinned out, with the highest values kept by preference.
# Tests used:
# [1] = system: RAW-Dual; assay: NF-kB SEAP reporter activity, fold change vs agonist alone; higher = enhanced NF-kB activity; settings: library stock concentration (final ~1000-fold dilution): 10 mM
# Summary of the method: (§1)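 After 50 nL of library stock was delivered by pin tool to RAW-Dual macrophages (50,000 cells/well, DMEM, 384-well plates), a PRR agonist was added 1 h later and the plates were kept at 37 °C, 5% CO2. Twenty hours later, IRF was read from supernatant by QuantiLuc luminescence and NF-κB by QuantiBlue absorbance at 620 nm. Reporter activity is stated as fold change over agonist-alone wells. Wells with IncuCyte confluency under 70% of agonist controls in both mask sets were counted as cytotoxic.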
# [2] = system: RAW-Dual; assay: NF-kB SEAP reporter activity, fold change vs agonist alone; cytotoxicity flag (confluency mask): not cytotoxic; higher = enhanced NF-kB activity
# Summary of the method: as §1
# [3] = system: RAW-Dual; assay: NF-kB SEAP reporter activity, fold change vs agonist alone; cytotoxicity flag (confluency mask): cytotoxic (confluency <70% of control); higher = enhanced NF-kB activity
# Summary of the method: as §1
# [4] = cytotoxicity flag (confluency mask): cytotoxic (confluency <70% of control), agonist: Imiquimod (TLR7) […]
# [5] = cytotoxicity flag (confluency mask): cytotoxic (confluency <70% of control), agonist: MPLA (TLR4) […]
# [6] = agonist: ODN 1826 (TLR9) 0.5 ug/mL
# [7] = agonist: Pam2CSK4 (TLR2/6) 0.1 ug/mL
# [8] = agonist: Pam3CSK4 (TLR2/1) 0.1 ug/mL
# [9] = cytotoxicity flag (confluency mask): not cytotoxic, agonist: Imiquimod (TLR7) […]
# [10] = cytotoxicity flag (confluency mask): not cytotoxic, agonist: MPLA (TLR4) […]
smiles,measurement,setting,value
CCOC(=O)C1=C(COCCN)NC(C)=C(C(=O)OC)C1c1ccccc1Cl.O=S(=O)(O)c1ccccc1 (centres undefined),NF-kB SEAP reporter activity,[1]; [4],2.53
same,NF-kB SEAP reporter activity,[1]; [5],2.58
CCCC(=O)OCOC(=O)C1=C(C)NC(C)=C(C(=O)OC)C1c1cccc(Cl)c1Cl (centres undefined) (library stock concentration (final ~1000-fold dilution): 10 mM),NF-kB SEAP reporter activity,[2]; agonist: LPS (TLR4) 0.1 ug/mL,0.954
same,NF-kB SEAP reporter activity,[2]; [6],1.19
same,NF-kB SEAP reporter activity,[2]; [7],0.911
same,NF-kB SEAP reporter activity,[2]; [8],1.1
CCCC(=O)OCOC(=O)C1=C(C)NC(C)=C(C(=O)OC)C1c1cccc(Cl)c1Cl (centres undefined),NF-kB SEAP reporter activity,[1]; [9],1.02
same,NF-kB SEAP reporter activity,[1]; [10],0.958
CCC1OC(=O)C(C)C(OC2CC(C)(OC)C(O)C(C)O2)C(C)C(OC2OC(C)CC(N(C)C)C2O)C(C)(OC)CC(C)C(=O)C(C)C(O)C1(C)O (centres undefined) (library stock concentration (final ~1000-fold dilution): 10 mM),NF-kB SEAP reporter activity,[2]; agonist: LPS (TLR4) 0.1 ug/mL,0.99
same,NF-kB SEAP reporter activity,[2]; [6],0.929
same,NF-kB SEAP reporter activity,[2]; [7],0.942
same,NF-kB SEAP reporter activity,[2]; [8],0.932
CCC1OC(=O)C(C)C(OC2CC(C)(OC)C(O)C(C)O2)C(C)C(OC2OC(C)CC(N(C)C)C2O)C(C)(OC)CC(C)C(=O)C(C)C(O)C1(C)O (centres undefined),NF-kB SEAP reporter activity,[1]; [9],0.947
same,NF-kB SEAP reporter activity,[1]; [10],0.96
CC(=O)C1CCC2C3CC=C4CC(O)CCC4(C)C3CCC12C (centres undefined),NF-kB SEAP reporter activity,[1]; [9],1.07
same,NF-kB SEAP reporter activity,[1]; [10],1.3
CC(=O)C1CCC2C3CC=C4CC(O)CCC4(C)C3CCC12C (centres undefined) (library stock concentration (final ~1000-fold dilution): 10 mM),NF-kB SEAP reporter activity,[2]; agonist: LPS (TLR4) 0.1 ug/mL,1.1
same,NF-kB SEAP reporter activity,[2]; [6],0.897
same,NF-kB SEAP reporter activity,[2]; [7],0.904
same,NF-kB SEAP reporter activity,[2]; [8],0.972
N#Cc1ccc(COCC2OC(n3c(NCc4ccc(Cl)c(Cl)c4)nc4c(N)ncnc43)C(O)C2O)cc1 (centres undefined),NF-kB SEAP reporter activity,[1]; [9],0.762
same,NF-kB SEAP reporter activity,[1]; [10],0.966
N#Cc1ccc(COCC2OC(n3c(NCc4ccc(Cl)c(Cl)c4)nc4c(N)ncnc43)C(O)C2O)cc1 (centres undefined) (library stock concentration (final ~1000-fold dilution): 10 mM),NF-kB SEAP reporter activity,[2]; agonist: LPS (TLR4) 0.1 ug/mL,0.934
same,NF-kB SEAP reporter activity,[2]; [6],1.01
same,NF-kB SEAP reporter activity,[2]; [7],0.742
same,NF-kB SEAP reporter activity,[2]; [8],0.944
Cc1ccc(NC(=O)Nc2cc(-c3ccccc3-c3nnn[nH]3)ccc2N(CC(C)C)CC(C)C)cc1,NF-kB SEAP reporter activity,[1]; [4],0.81
same,NF-kB SEAP reporter activity,[1]; [5],1.25
Cc1ccc(NC(=O)Nc2cc(-c3ccccc3-c3nnn[nH]3)ccc2N(CC(C)C)CC(C)C)cc1 (library stock concentration (final ~1000-fold dilution): 10 mM),NF-kB SEAP reporter activity,[3]; agonist: LPS (TLR4) 0.1 ug/mL,1.16
same,NF-kB SEAP reporter activity,[3]; [6],0.54
same,NF-kB SEAP reporter activity,[3]; [7],0.207
same,NF-kB SEAP reporter activity,[3]; [8],0.333
COc1ccc(CC(N)C(=O)NC2C(CO)OC(n3cnc4c(N(C)C)ncnc43)C2O)cc1.Cl.Cl (centres undefined),NF-kB SEAP reporter activity,[1]; [9],0.438
same,NF-kB SEAP reporter activity,[1]; [10],1.12
COc1ccc(CC(N)C(=O)NC2C(CO)OC(n3cnc4c(N(C)C)ncnc43)C2O)cc1.Cl.Cl (centres undefined) (library stock concentration (final ~1000-fold dilution): 10 mM),NF-kB SEAP reporter activity,[2]; agonist: LPS (TLR4) 0.1 ug/mL,0.584
same,NF-kB SEAP reporter activity,[2]; [6],0.469
same,NF-kB SEAP reporter activity,[2]; [7],0.13
same,NF-kB SEAP reporter activity,[2]; [8],0.256
NC(=O)c1cnc2[nH]ccc2c1NC1C2CC3CC1CC(O)(C3)C2 (centres undefined),NF-kB SEAP reporter activity,[1]; [9],0.334
same,NF-kB SEAP reporter activity,[1]; [10],0.347
NC(=O)c1cnc2[nH]ccc2c1NC1C2CC3CC1CC(O)(C3)C2 (centres undefined) (library stock concentration (final ~1000-fold dilution): 10 mM),NF-kB SEAP reporter activity,[2]; agonist: LPS (TLR4) 0.1 ug/mL,0.305
same,NF-kB SEAP reporter activity,[2]; [6],0.398
same,NF-kB SEAP reporter activity,[2]; [7],0.242
same,NF-kB SEAP reporter activity,[2]; [8],0.31
CC(NC(=Nc1cccc2ncccc12)NC#N)c1ccccc1 (centres undefined) (library stock concentration (final ~1000-fold dilution): 10 mM),NF-kB SEAP reporter activity,[2]; agonist: LPS (TLR4) 0.1 ug/mL,1.34
same,NF-kB SEAP reporter activity,[2]; [6],1.07
same,NF-kB SEAP reporter activity,[2]; [7],1.13
same,NF-kB SEAP reporter activity,[2]; [8],1.29
CC(NC(=Nc1cccc2ncccc12)NC#N)c1ccccc1 (centres undefined),NF-kB SEAP reporter activity,[1]; [9],0.897
same,NF-kB SEAP reporter activity,[1]; [10],1.12
CC(NC(=O)c1ccccc1N=Cc1c(O)ccc2ccccc12)c1ccccc1 (centres undefined),NF-kB SEAP reporter activity,[1]; [9],1.56
same,NF-kB SEAP reporter activity,[1]; [10],2.25
CC(C(=O)Nc1cccc(N=Cc2c(O)ccc3ccccc23)c1)c1ccccc1 (centres undefined),NF-kB SEAP reporter activity,[1]; [9],1.67
same,NF-kB SEAP reporter activity,[1]; [10],2.34
CC(NC(=O)c1ccccc1N=Cc1c(O)ccc2ccccc12)c1ccccc1 (centres undefined) (library stock concentration (final ~1000-fold dilution): 10 mM),NF-kB SEAP reporter activity,[2]; agonist: LPS (TLR4) 0.1 ug/mL,5.11
same,NF-kB SEAP reporter activity,[2]; [6],1.72
same,NF-kB SEAP reporter activity,[2]; [7],0.843
same,NF-kB SEAP reporter activity,[2]; [8],1.53
CC(NC(=O)CCc1nc2ccccc2c(=O)[nH]1)c1ccccc1 (centres undefined),NF-kB SEAP reporter activity,[1]; [9],1.03
same,NF-kB SEAP reporter activity,[1]; [10],1.03
CC(C(=O)Nc1cccc(N=Cc2c(O)ccc3ccccc23)c1)c1ccccc1 (centres undefined) (library stock concentration (final ~1000-fold dilution): 10 mM),NF-kB SEAP reporter activity,[2]; agonist: LPS (TLR4) 0.1 ug/mL,6.64
same,NF-kB SEAP reporter activity,[2]; [6],2.52
same,NF-kB SEAP reporter activity,[2]; [7],1.5
same,NF-kB SEAP reporter activity,[2]; [8],1.74
CC(NC(=O)CCc1nc2ccccc2c(=O)[nH]1)c1ccccc1 (centres undefined) (library stock concentration (final ~1000-fold dilution): 10 mM),NF-kB SEAP reporter activity,[2]; agonist: LPS (TLR4) 0.1 ug/mL,0.987
same,NF-kB SEAP reporter activity,[2]; [6],1.32
same,NF-kB SEAP reporter activity,[2]; [7],0.95
same,NF-kB SEAP reporter activity,[2]; [8],1.25
CCN1CCN(Cc2ccc(-c3cc4c(NC(C)c5ccccc5)ncnc4[nH]3)cc2)CC1 (centres undefined),NF-kB SEAP reporter activity,[1]; [9],1.59
same,NF-kB SEAP reporter activity,[1]; [10],0.93
CCN1CCN(Cc2ccc(-c3cc4c(NC(C)c5ccccc5)ncnc4[nH]3)cc2)CC1 (centres undefined) (library stock concentration (final ~1000-fold dilution): 10 mM),NF-kB SEAP reporter activity,[2]; agonist: LPS (TLR4) 0.1 ug/mL,0.832
same,NF-kB SEAP reporter activity,[2]; [6],0.215
same,NF-kB SEAP reporter activity,[2]; [7],1.02
same,NF-kB SEAP reporter activity,[2]; [8],1.01
